tested on: E18 rat cortical neuron-glia co-culture; test: myelination (MBP fiber length per Olig2+ nucleus), % of 1 µM DAPT response (DMSO = 0) (% of DAPT); higher = more myelination, active = 50 or more; conditions: 5 µM; treatment time: 8 days (DIV5-DIV13)
How it was run: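 Four 10X fields in each of duplicate wells were analysed after cultures were fixed in 4 % paraformaldehyde and immunostained for MBP and Olig2, with DAPI as the nuclear counterstain. The cultures were papain-dissociated primary E18 rat cortical co-cultures at 20,000 cells/well on poly-d-lysine/laminin 96-well plates, dosed with library compounds at 1 or 5 µM in myelination medium from DIV5 to DIV13. The myelination readout was continuous straight MBP fiber length per Olig2+ nucleus, with 0.1 % DMSO set to 0 and a 1 µM positive control set to 100.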

myelination, inactive:
CN(C)CCCC1(c2ccc(F)cc2)OCc2cc(C#N)ccc21 (configuration not stated) [Citalopram] -19, O=C(O)CCCc1ccccc1 [4-Phenylbutyric acid] -8.79, CCCc1cc(=O)[nH]c(=S)[nH]1 [Propylthiouracil] -11.9, CC[C@@H](CO)NCCN[C@@H](CC)CO [Ethambutol] -6.9, COC(=O)C1=C(C)NC(C)=C(C(=O)OC)C1c1ccccc1[N+](=O)[O-] [Nifedipine] 10, Cn1cnc([N+](=O)[O-])c1Sc1ncnc2[nH]cnc12 [Azathioprine] -32.9, CC(C(O)c1ccc(O)cc1)N1CCC(Cc2ccccc2)CC1 (configuration not stated) [Ifenprodil] -83.6, CC1=C(C(=O)O)N2C(=O)[C@@H](NC(=O)[C@H](N)c3ccccc3)[C@H]2SC1 [Cephalexin] -1.59, Clc1ccc2nsnc2c1NC1=NCCN1 [Tizanidine] -54.3, Cc1cccc(C)c1OCC(C)N (configuration not stated) [Mexiletine] 8.07, CCN1CCCC1CNC(=O)c1cc(S(N)(=O)=O)ccc1OC (configuration not stated) [Sulpiride] -10.8, Nc1ccc(O)c(C(=O)O)c1 [Mesalamine] -28.3, C[C@H]1c2cccc(O)c2C(=O)C2=C(O)[C@]3(O)C(=O)C(C(N)=O)=C(O)[C@@H](N(C)C)[C@@H]3[C@@H](O)[C@@H]21 [Doxycycline] -0.977, Cc1ccc(S(=O)(=O)NC(=O)NN2CCCCCC2)cc1 [Tolazamide] -16.8, CCC1=C(C)CN(C(=O)NCCc2ccc(S(=O)(=O)NC(=O)N[C@H]3CC[C@H](C)CC3)cc2)C1=O [Glimepiride] -10.6, O=C(O)c1cc(/N=N/c2ccc(S(=O)(=O)Nc3ccccn3)cc2)ccc1O [Sulfasalazine] 1.71, CN1CCC(=C2c3ccccc3CC(=O)c3sccc32)CC1 [Ketotifen] -13.6, CC1(C)O[C@@H]2C[C@H]3[C@@H]4CCC5=CC(=O)C=C[C@]5(C)[C@@]4(F)[C@@H](O)C[C@]3(C)[C@]2(C(=O)CO)O1 [Triamcinolone Acetonide] 19.3, Cc1c(O)c(=O)ccn1C [Deferiprone] -23.2, COc1cc(Cc2cnc(N)nc2N)cc(OC)c1OC [Trimethoprim] 5.27, CC(=O)OCC(=O)[C@@]1(O)CC[C@H]2[C@@H]3CCC4=CC(=O)C=C[C@]4(C)[C@H]3[C@@H](O)C[C@@]21C [Prednisolone acetate] -10.6, Cn1c(=O)c2nc[nH]c2n(C)c1=O [Theophylline] -20.2, CCCc1nc2c(C)cc(-c3nc4ccccc4n3C)cc2n1Cc1ccc(-c2ccccc2C(=O)O)cc1 [Telmisartan] 2.94, CCC(C)n1ncn(-c2ccc(N3CCN(c4ccc(OCC5COC(Cn6cncn6)(c6ccc(Cl)cc6Cl)O5)cc4)CC3)cc2)c1=O (configuration not stated) [Itraconazole] -72.2, CNC[C@H](O)c1ccc(O)c(O)c1 [Epinephrine] 38.8, COc1cc(N)c(Cl)cc1C(=O)NC1CCN(CCCOc2ccc(F)cc2)CC1OC (configuration not stated) [Cisapride] -10.2, NC(=O)c1cnccn1 [Pyrazinamide] -9.54
